Measurements published in PMC4336329 (PLoS ONE, 2015).
About 14,000 (4.5%) of roughly 310,000 compounds showed an effect of 50% or more. The effect is printed as a negative number. This is one part of a sample in which strong results are shown more often than they occur.

target: human ether-à-go-go-related gene (hERG) potassium channel (human, UniProt Q12809); assay: primary screen, population patch clamp on CHO cells stably expressing hERG; higher = less effect of the substance
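Further: peak tail current of the secondary pulse compared with the same well before compound.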

Chain of human ether-à-go-go-related gene (hERG) potassium channel (Q12809 whole entry, looked up): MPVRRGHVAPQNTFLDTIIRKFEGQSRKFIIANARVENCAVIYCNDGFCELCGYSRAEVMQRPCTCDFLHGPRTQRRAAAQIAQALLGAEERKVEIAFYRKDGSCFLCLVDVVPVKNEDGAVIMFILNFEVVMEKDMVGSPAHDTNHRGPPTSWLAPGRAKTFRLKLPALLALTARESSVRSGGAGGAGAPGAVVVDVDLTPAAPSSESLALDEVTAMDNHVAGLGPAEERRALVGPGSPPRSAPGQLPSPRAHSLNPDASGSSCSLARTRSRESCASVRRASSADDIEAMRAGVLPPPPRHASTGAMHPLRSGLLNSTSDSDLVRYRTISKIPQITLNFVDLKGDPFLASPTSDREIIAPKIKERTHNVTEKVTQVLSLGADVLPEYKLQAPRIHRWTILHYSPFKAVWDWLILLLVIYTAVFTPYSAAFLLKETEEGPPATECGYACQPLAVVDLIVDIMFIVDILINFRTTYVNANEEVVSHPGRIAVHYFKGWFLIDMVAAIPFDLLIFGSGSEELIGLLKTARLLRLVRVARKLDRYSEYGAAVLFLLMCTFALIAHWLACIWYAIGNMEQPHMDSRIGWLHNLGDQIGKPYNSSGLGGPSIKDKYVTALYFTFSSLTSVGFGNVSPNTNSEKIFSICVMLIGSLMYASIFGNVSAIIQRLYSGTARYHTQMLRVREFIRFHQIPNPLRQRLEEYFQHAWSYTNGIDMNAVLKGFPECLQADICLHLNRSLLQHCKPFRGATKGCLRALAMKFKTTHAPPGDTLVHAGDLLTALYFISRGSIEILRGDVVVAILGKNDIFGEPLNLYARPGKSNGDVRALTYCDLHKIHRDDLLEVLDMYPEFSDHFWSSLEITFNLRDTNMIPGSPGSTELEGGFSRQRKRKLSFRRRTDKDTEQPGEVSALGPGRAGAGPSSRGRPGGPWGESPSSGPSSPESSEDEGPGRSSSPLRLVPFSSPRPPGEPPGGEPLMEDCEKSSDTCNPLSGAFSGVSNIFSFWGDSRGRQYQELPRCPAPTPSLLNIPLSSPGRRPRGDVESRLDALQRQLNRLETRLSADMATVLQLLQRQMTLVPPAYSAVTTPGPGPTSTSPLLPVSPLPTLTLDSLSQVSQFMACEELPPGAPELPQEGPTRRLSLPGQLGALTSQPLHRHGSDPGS

SMILES	hERG current change (%, negative = inhibition) at 10uM [%]
OCc1nc2ccccc2n1CC(O)COc1ccccc1 (stereo not shown)	6.25
CN(Cc1ccccc1)CC(O)COc1ccc(CNCc2nccn2C)cc1 (stereo not shown)	-72.5
O=C(/C=C/c1cccc([N+](=O)[O-])c1)NCCSCc1ccco1	-29.5
CC(=O)Nc1ccc2c(c1)CCc1ccccc1-2	15.1
CC(C(=O)N=c1sc2ccccc2n1C)N1C(=O)C2CC=CCC2C1=O (stereo not shown)	-40.2
S=c1[nH]c(-c2ccccc2)cs1	66.4
Cc1ccc(C(C)C)c(OCCCn2ccnc2C)c1.O=C(O)C(=O)O	-63.8
CCOC(=O)/C(C#N)=C/c1ccc(OC(=O)c2ccccn2)cc1	-5.99
CN(C1=NS(=O)(=O)c2ccccc21)c1ccc(OC(=O)c2ccncc2)cc1	-9.07
Cc1cccc(C(=O)NCCN2CCCC2)c1.Cl	-0.337
CCN(CC)S(=O)(=O)c1ccc(-c2cn3cc(Cl)ccc3n2)cc1	2.07
COc1ccc(S(=O)(=O)NNC(=O)c2sccc2-n2cccc2)cc1	2
CCS(=O)(=O)N1CCCC(C(=O)NCCc2ccc(OC)c(OC)c2)C1 (stereo not shown)	13.1
CC1CN(C(=O)COC(=O)c2ccc(O)cc2)CC(C)O1 (stereo not shown)	17.4
COc1cccc(-c2nnc(SCc3ccc(C#N)cc3)n2Cc2ccco2)c1	-70.3
CCN(CC)CCNC(=O)c1ccc(NC(=O)c2ccc(Cl)c(S(=O)(=O)N3CCCCCC3)c2)cc1.Cl	-24
Cc1oc(-c2cc3c(cc2Cl)OCO3)nc1CN1CCCC(C(=O)N2CCOCC2)C1 (stereo not shown)	-24.7
Cc1ccc(CNC(=O)CN2CCN(c3ccc(F)cc3)CC2)cc1	-50.8
Cc1ccc(S(=O)(=O)Nc2cccc(C(=O)NCC3(N4CCCCC4)CCCCC3)c2)cc1F	-82.6
Cn1cc(CC(=O)N2CCN(c3ccccc3F)CC2)c2ccccc21	-9.66
CCc1nnc(NC(=O)c2cc(S(=O)(=O)N(CC)CC)ccc2Cl)s1	-7.31
Cc1cc(C(=O)OCC(=O)NCCc2ccccc2)c2ccccc2n1	-17.7

SMILES	hERG current change (%, negative = inhibition) at 10uM [%]
COc1ccccc1NC(=O)CSc1nnc(Cc2cccs2)n1C	5.99
CC1CCCCN1C(=O)COC(=O)c1ccc2c(c1)C(=O)N(Cc1ccco1)C2=O (stereo not shown)	-34.9
CN1C(=O)c2cccc(NCCCCCCN3C(=O)c4ccccc4C3=O)c2C1=O	5.41
O=C(CN1CCN(C(=O)c2cccc(S(=O)(=O)N3CCCC3)c2)CC1)Nc1ccc(F)cc1	-61.7
CCC(C)NC(=O)CS(=O)Cc1nc(-c2cccc(OC)c2)oc1C (stereo not shown)	2.84
CCOC(=O)c1sc2nc(CC(=O)OC)nc(NCCN(CC)CC)c2c1C	-62.7
CN1CCN(S(=O)(=O)c2cccc(C(=O)Nc3cc(C(F)(F)F)ccc3N3CCCC3)c2)CC1	-1.41
COCCN1CCCC(CNCc2cn(C)nc2-c2ccc(Oc3ccccc3)cc2)C1 (stereo not shown)	-33.2
CCNC(=O)CSc1nnc(-c2ccccc2)n1-c1ccc(OCC)cc1	-62.8
CCc1cc2c(=O)n(Cc3ccco3)c(SCC(=O)N3CCCc4ccccc43)nc2s1	-23.4
Cc1ccc2[nH]c(-c3cccc(N)c3)cc2c1	18.4
O=C1NC(=S)N(c2ccc(Cl)cc2)C(=O)/C1=C/N1CCN(C(=O)c2ccco2)CC1	7.25
CCOc1ccc(S(=O)(=O)NCCC(=O)NCC(c2ccco2)N2CCCCC2)cc1 (stereo not shown)	-17.7
CCOc1cccc2sc(N(CCN(CC)CC)C(=O)c3ccc(S(=O)(=O)N4CCCCC4)cc3)nc12.Cl	-62.4
CCOC(=O)Cn1c(=O)c2c(nc3n2CCCCN3c2ccc(OCC)cc2)n(C)c1=O	-41.4
CCOc1ccc(Cl)cc1CNCCCSc1nc(C)cc(C)n1.Cl	-59.6
Cc1n[nH]c(C)c1S(=O)(=O)N1CCC(C(=O)N2CCn3c2nc2ccccc23)CC1	-3.79
CN1CCN(CC(=O)Nc2c(C(=O)c3ccccc3)oc3ccccc23)CC1	-78.9
O=C(Nc1ccc([N+](=O)[O-])cc1Cl)c1cc(Cl)ccc1O	7.32
O=C(CCl)Nc1cc(S(=O)(=O)N2CCCCCC2)ccc1Cl	-22.9
CN1CCN(c2nc3c(c(=O)n(C)c(=O)n3C)n2Cc2ccccc2F)CC1	-4.91
Cc1ccc(CN2CCC(c3nc4ccc(Cl)cc4[nH]3)CC2)cc1	-83

SMILES	hERG current change (%, negative = inhibition) at 10uM [%]
COc1ccccc1CNC(=O)C1CCN(S(=O)(=O)c2ccc(-n3cnnn3)cc2)CC1	-66.9
COC(=O)C(NNc1ccccc1C)(NC(=O)c1ccc(F)cc1)C(F)(F)F (stereo not shown)	-1.2
CC1(C)CC(N2CCCCC2)=CC(=[N+]2CCCCC2)C1.[I-]	8.09
Cc1nn(Cc2c(F)c(F)c(F)c(F)c2F)c(C)c1NC(=O)c1cccc(COc2ccc(Cl)cc2)c1	2.49
O=C(CNC(=O)OCc1ccccc1)NCC(=O)Nc1ccc(Br)cc1C(=O)c1ccccc1	-56
Cc1onc(-c2ccccc2Cl)c1C(=O)OCC(=O)N1CCN(c2ccccc2)CC1	-16.1
CCCc1cc(=O)[nH]c(SCC(=O)c2cc(C)n(CC(F)(F)F)c2C)n1	7.55
Cc1n[nH]c(C)c1S(=O)(=O)NCCc1ccc(Cl)cc1	5
CC(=O)NCCC(=O)Nc1nc(-c2ccccc2Cl)cs1	-9.76
COc1ccc2c(c1)[nH]c1c(=O)n(/N=C/c3ccc(OC)c(CN4CCCCC4)c3)cnc12	-64.3
CC(C)C[C@H]1CN=C(Nc2ccccc2)N1CC1CCCC1	-24
Nc1nc(SCc2nc3scc(-c4cccs4)c3c(=O)[nH]2)n[nH]1	18.9
CCOC(=O)N1CCc2c(sc(NC(=O)CN3CCOCC3)c2C#N)C1	-1.09
Cc1nc([N+](=O)[O-])cn1Cc1cccc([N+](=O)[O-])c1	-8.42
O=C(c1cnc2n(c1=O)CCS2)N1CCN(c2ccccc2F)CC1	-5.65
NNC(=O)c1ccc(COc2ccc([N+](=O)[O-])cc2)o1	-23.1
COc1cc(-c2nnc(COC(=O)c3ccc(C)o3)o2)cc(OC)c1OC	7.46
COc1ccc(NC(=O)c2sccc2-n2cccc2)cc1	3.64
CCOC(=O)C(C(=O)OCC)C(=O)c1cc(OC)c(OC)c(OC)c1	-16.4
CC(=O)Nc1ccc(S(=O)(=O)N2CCC(C(=O)N[C@@H](C)C(=O)NC3CCCC3)CC2)cc1	35.3
COc1cccc(NC(=S)NCc2cccnc2)c1	8.76
CN(C)CCN(C(=O)c1ccc(S(=O)(=O)N(C)CC2CCCO2)cc1)c1nc2cc3c(cc2s1)OCO3.Cl (stereo not shown)	-43.2

SMILES	hERG current change (%, negative = inhibition) at 10uM [%]
COc1ccc2nc(NC(=O)Cn3cnc4ccccc4c3=O)sc2c1	-4.49
CC1CC(C)CN(CCOc2cccc(Cl)c2Cl)C1.O=C(O)C(=O)O (stereo not shown)	-35.9
CCCNC(=O)c1cc2cc([N+](=O)[O-])ccc2s1	-9.82
O=C(COc1ccc(Cl)cc1)Nc1cccc(S(=O)(=O)NC2=NCCCCC2)c1	-42.1
CC(Oc1ccc2c(-c3ccccc3)cc(=O)oc2c1)C(=O)N[C@H](Cc1c[nH]c2ccccc12)C(=O)O (stereo partly shown)	7.48
O=C(/C=C/c1cccc([N+](=O)[O-])c1)N1CCN(S(=O)(=O)c2cccs2)CC1	-62.2
c1cncc(-c2nc3ccccc3s2)c1	2.39
CCOC(=O)C1(Cc2ccccc2)CCCN(CCCn2cccn2)C1 (stereo not shown)	-14.2
C=CCOc1ccc(/C=C/C(=O)OCC(=O)N(C)CC(=O)Nc2ccc(F)cc2)cc1	7.74
CC1CCC(NC(=O)CCS(=O)(=O)c2ccc3c(c2)oc(=O)n3C)CC1 (stereo not shown)	5.15
CC12CCC(=O)N1C(C(=O)NCc1ccccc1Cl)CS2 (stereo not shown)	-9.42
CC(=O)c1sc2nc(-c3ccc(C)cc3)c3c(c2c1N)CCCC3	2.68
Cc1ccc(S(=O)(=O)N(C)C)cc1NC(=O)C1CCCCC1	-1.12
CCn1cc(CN2CCC(C(=O)Nc3cccc(-c4cscn4)c3)CC2)cn1	-15.4
COc1ccc(OC)c(CCNC(=O)CC2(CC3=NS(=O)(=O)c4ccccc4N3)CCCC2)c1	-11.2
CCOc1ccc(CCNC(=O)CSCc2ccc(C)cc2)cc1OCC	-2.33
CC(NC(=O)C1CCN(C(=O)[C@@H]2Cc3ccccc3CN2)CC1)c1ccccc1 (stereo partly shown)	-25.7
Br.CCOC(=O)CN1C2=NCCN2c2ccccc21	18.1
CSc1ccccc1C(=O)Nc1nc2ccccc2[nH]1	2.78
COc1ccc(-n2c(=O)c(CCC(=O)N(C)Cc3cccs3)nc3ccccc32)cc1	-38.7
CC1(C)Cc2nc(N3CCOCC3)c(C#N)cc2CO1	7.25
COc1ccc(-c2cn(-c3ccc(Cl)cc3)c3[n+]2CCCCC3)cc1.[Br-]	-31.9
